# Results: the supplement of paper PMC11172423
# Values without a mark were called inactive.
# Test system: Madurella mycetomatis MM55
# Experiment: growth relative to untreated control; higher = less inhibition, active = 20 or less
# Conditions: 25 µM
# Outline: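 Growth was expressed as metabolic activity relative to the untreated growth control, with both corrected using a blank of medium plus dye. Hyphal fragments of M. mycetomatis MM55 or F. senegalensis CBS197.79 were suspended to 68–72% transmission at 660 nm in colourless RPMI 1640 containing L-glutamine and MOPS. In 96-well plates they were exposed to compound at 100 or 25 µM for 7 days at 37 °C, and viability was read with MTS (2 h, 490 nm) or resazurin (600 nm).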
row,SMILES,growth
1,Cc1cc(Cl)ccc1NC(=S)N(C)C,106%
2,Cc1cc(OCCN2CCOCC2)nn1-c1ccc2ccccc2c1,85.8%
3,CCN(CC)C(=O)/C(C#N)=C/c1cc(O)c(O)c([N+](=O)[O-])c1,107%
4,Cc1ccccc1-c1noc(-c2ccccc2)n1,93.4%
5,CO[C@H]1C[C@H](O[C@@H]2/C(C)=C/C[C@@H]3C[C@@H](C[C@]4(CC[C@H](C)[C@@H](C5CCCCC5)O4)O3)OC(=O)[C@@H]3C=C(C)/C(=N/O)[C@H]4OC/C(=C\C=C\[C@@H]2C)[C@]43O)O[C@@H](C)[C@@H]1O,88.8%
6,CC(=O)[C@@]1(O)CC[C@H]2[C@H]3CCC4=CC(=O)CC[C@@]4(C)[C@H]3CC[C@@]21C,80.2%
7,CNC(=O)c1cc(-c2n[nH]c3ccc(-c4nc(C5CCCN5)n[nH]4)cc23)ccc1F (stereo unspecified),98.4%
8,CC(C)C(=O)OCC(=O)[C@@]12OC(C3CCCCC3)O[C@@H]1C[C@H]1[C@@H]3CCC4=CC(=O)C=C[C@]4(C)[C@H]3[C@@H](O)C[C@@]12C (stereo partly specified),75.3%
9,c1ccc(-c2ccnc(C3CCN(CC45CNCC4C5)CC3)n2)cc1 (stereo unspecified),71.4%
10,CC(=O)Oc1ccccc1C(=O)Nc1ncc([N+](=O)[O-])s1,87.7%
11,C[C@@H](O[C@H]1OCCN(Cc2n[nH]c(O)n2)[C@H]1c1ccc(F)cc1)c1cc(C(F)(F)F)cc(C(F)(F)F)c1,89.8%
